We go through ten compounds from PubChem BioAssay.

SMILES strings stand for the structures. Calls of active or inactive are those of the source.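 Rule for the calls, unless noted: active = inhibition at or above 50% relative to wild type and mutant plate controls; inactive = inhibition below 50%.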

Assay [1] can be described thus: inhibitors of TNFa-induced NFkB p65 translocation, primary screen, imaging, HUVEC, MLSMR starter and 10KST1 sets (AID 438;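 active = inhibition above 20% together with a positive visual image hit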;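 note: compound added about 3h40 before a 20 min TNFalpha stimulation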;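 for inhibition: signal is the nuclear over cytoplasmic p65 intensity ratio per well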). The settings on record: HUVEC TNFa-induced p65 nuclear translocation; cell count: measured here: nuclei count (cytotoxicity indicator), at 2.08 µM; inhibition: at 2 µM, stronger effect = higher value, 0% TNFa-plus-vehicle, 100% no-TNFa wells.
Assay [2] is described as follows: reduction of polyQ htt aggregates in cells – imaging, exon1htt(103Q)mCFP cells, high-content imaging, primary screen (AID 483;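 active = visual image review flags a hit and inhibition of aggregation exceeds 20%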;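 note: compound exposure lasted 3 days before fixation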;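 for nuclei count: percent of the per-plate median nuclei count of sample wells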). The settings on record: exon1htt(103Q)mCFP cell line, aggregate imaging, at 2 µM; inhibition of aggregation: stronger effect = higher value; nuclei count: measured here: cell count, toxicity.
Assay [3] can be described thus: endothelial E-selectin expression blockers – imaging, HUVEC, immunofluorescence, MLSMR starter and 10KST1 sets, primary screen (AID 487;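 active = visually confirmed hit in the image check and inhibition above 20%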;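 for inhibition: signal is fraction of cell area covered by stained E-selectin grains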;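 for nuclei count: 100% = median nuclei count of all wells on the same plate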). The settings on record: HUVEC TNFalpha-induced E-selectin immunofluorescence imaging, at 2 µM; inhibition: stronger effect = higher value; nuclei count: measured here: cell number, toxicity.
Assay [4] in a line: Primary imaging screen for DUSP6 inhibitors that restore phospho-Erk in transfected HeLa cells, chemical complementation (AID 609;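 active = compounds giving at least 50% inhibition in the cell-based MKP-3 phosphatase rescue imaging test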;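 for inhibition: phospho-Erk level distribution per well compared with pooled transfected vehicle control wells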). The settings on record: HeLa MKP-3 transfected, phospho-Erk imaging KS statistic, at 10 µM, cells stimulated with TPA for 15 min.
Assay [5] has as its target Dual specificity protein phosphatase 6 (Homo sapiens) (UniProt Q16828). Described as above. The settings on record: HeLa MKP-3 transfected, phospho-Erk imaging KS statistic; at 10 µM; stronger effect = higher value; cells stimulated with TPA for 15 min.
The target of assay [6] is Voltage-gated potassium channel subunit beta-2 (Rattus norvegicus) (UniProt P62483). Briefly: inhibitors of rat Kvbeta2 reductase activity – biochemical, NADPH fluorescence, primary screen (AID 622;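 active = fluorescence slope higher than the sample average by over 3 SD, cut at about -0.22 in these data, passing the limit was not always enough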;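 note: slope of raw intensity against log time taken from 70 to 1610 s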). The settings on record: recombinant KvBeta, 4-cyanobenzaldehyde reduction, at 10 µM, stronger effect = higher value.
For assay [7] the target is unchanged. Briefly: enhancers of rat Kvbeta2 NADPH turnover – biochemical, NADPH fluorescence, primary screen (AID 623;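 active = NADPH fluorescence slope more negative than the mean of all samples by about 3 SD, 99.7% confidence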;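 note: fluorescence intensity change per second fitted from 20 to 320 s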). The settings on record: Recombinant KvBeta, NADPH fluorescence decrease slope, 10 min; at 10 µM; stronger effect = lower value.
For assay [8], the target named is Muscarinic acetylcholine receptor M4 (Homo sapiens) (UniProt P08173). Briefly: M4-linked GIRK flux change, two-sided – cell-based, HEK293 M4/GIRK, thallium flux, BTC-AM, M4 allosteric agonist project, primary screen (AID 625;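 active = fluorescence slope after compound addition differing from the mean of all tested samples at 99.7% confidence, mostly higher but some lower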;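 note: thallium influx through GIRK channels coupled to M4 in HEK293 cells with BTC-AM dye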). The settings on record: at 10 µM, actives lie on both sides.
Assay [9] is described as follows: inhibitors of larval lipid processing in zebrafish, primary screen, whole organism, PED6 fluorescence, gall bladder and intestine (AID 686;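 active = a full or partial loss of lipid-probe fluorescence in the fish gall bladder, intestine or both, judged by eye; inactive = no fluorescence loss, or compound toxic to the fish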;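 note: larvae 5 to 7 days old with five fish per well; signal comes from phospholipase A2 cleavage of quenched PED6 carried via bile; overnight exposure to compound and PED6 before scoring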). The settings on record: Zebrafish larvae PED6 lipid processing, fluorescence scoring; screened at 20 µM (by protocol).
The nature of assay [10]: loss of swimming-algae plug formation – whole organism, Chlamydomonas reinhardtii, WT vs cilia-less mutant, absorbance, 96-well, primary screen (AID 463189).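 Note: 0% = wild type cc124 cells in DMSO and 100% = ciliumless bld1 mutant cells.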 The settings on record: Chlamydomonas reinhardtii gravitaxis, OD600 absorbance, 2 days; at 10 µM; stronger effect = higher value.
Assay [11] is described as follows: blockers of RIG-like receptor reporter activation – cell-based, Sendai virus stimulus, luciferase, 10K MLSCN set, TLR/RLR signaling modifier project, primary screen (AID 602276;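 active = inhibition at or above 50% at 10 µM; inactive = inhibition below 50%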;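 note: firefly luciferase from ISG56 promoter only with Renilla not read in this screen; 0% = Sendai virus plus DMSO and 100% = medium plus DMSO without virus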). The settings on record: HEK293 RL24 IRF3 luciferase reporter, at 10 µM, stronger effect = higher value.
Assay [12] is described as follows: TLR3 IRF3 reporter activation blockers – cell-based, poly I:C stimulus, luciferase, 10K MLSCN set, primary screen (AID 602277;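 active = inhibition of the reporter signal at or above 50%; inactive = inhibition below 50%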). The settings on record: HEK293-TLR3 RL24 IRF3 luciferase reporter, at 10 µM, stronger effect = higher value. (In general: In a reporter assay the amount or activity of a reporter protein is the signal.)
The mark [13] stands for this setting: measured here: cell density z-score.
The mark [14] stands for this setting: measured here: nuclear c-Myc green intensity z-score.
Setting [15] is: measured here: nuclear pErk red intensity z-score, stronger effect = higher value.

Dual specificity protein phosphatase 6 (Homo sapiens), sequence (Q16828 whole entry, looked up): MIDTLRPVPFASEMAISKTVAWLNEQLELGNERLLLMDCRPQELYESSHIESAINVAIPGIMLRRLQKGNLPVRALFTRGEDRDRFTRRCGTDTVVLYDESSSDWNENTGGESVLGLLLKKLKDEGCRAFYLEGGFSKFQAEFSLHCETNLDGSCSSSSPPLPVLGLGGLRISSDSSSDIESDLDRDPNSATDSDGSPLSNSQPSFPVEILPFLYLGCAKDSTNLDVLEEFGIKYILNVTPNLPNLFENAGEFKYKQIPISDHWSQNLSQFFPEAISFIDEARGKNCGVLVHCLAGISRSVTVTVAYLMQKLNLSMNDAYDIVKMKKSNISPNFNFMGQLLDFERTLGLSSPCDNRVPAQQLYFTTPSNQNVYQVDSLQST
Muscarinic acetylcholine receptor M4 (Homo sapiens), sequence (P08173 whole entry, looked up): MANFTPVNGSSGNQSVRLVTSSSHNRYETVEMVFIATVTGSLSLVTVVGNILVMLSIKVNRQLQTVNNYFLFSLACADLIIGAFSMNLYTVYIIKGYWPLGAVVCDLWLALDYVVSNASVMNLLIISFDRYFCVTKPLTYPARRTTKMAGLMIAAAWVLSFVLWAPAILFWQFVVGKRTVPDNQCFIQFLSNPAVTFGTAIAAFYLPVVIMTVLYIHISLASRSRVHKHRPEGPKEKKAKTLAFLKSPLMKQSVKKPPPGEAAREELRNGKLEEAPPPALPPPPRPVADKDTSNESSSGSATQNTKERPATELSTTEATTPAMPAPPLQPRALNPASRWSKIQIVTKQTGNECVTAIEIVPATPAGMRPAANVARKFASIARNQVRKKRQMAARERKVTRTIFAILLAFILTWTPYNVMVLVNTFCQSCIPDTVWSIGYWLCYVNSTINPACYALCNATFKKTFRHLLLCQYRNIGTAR
Voltage-gated potassium channel subunit beta-2 (Rattus norvegicus), sequence (P62483 whole entry, looked up): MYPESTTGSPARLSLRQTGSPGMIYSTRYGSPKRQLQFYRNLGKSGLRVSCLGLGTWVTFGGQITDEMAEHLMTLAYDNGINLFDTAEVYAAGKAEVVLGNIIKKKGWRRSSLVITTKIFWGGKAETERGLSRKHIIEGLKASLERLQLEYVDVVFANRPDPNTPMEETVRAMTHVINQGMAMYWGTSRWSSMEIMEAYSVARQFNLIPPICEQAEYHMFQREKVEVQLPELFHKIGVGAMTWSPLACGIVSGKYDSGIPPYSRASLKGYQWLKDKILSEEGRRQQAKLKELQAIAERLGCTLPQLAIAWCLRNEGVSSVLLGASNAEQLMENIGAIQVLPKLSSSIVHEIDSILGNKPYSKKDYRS

For `COc1ccc(C(=O)NCCCCCC(=O)O)cc1OC`, the cell count in assay [1] is 687. Moreover, the inhibition is -15.7% (inactive) in [1]; -46.5% (inactive) in [3]; 18.9% (inactive) in assay [5]; 32.7% (inactive) in assay [10]; 3.62% (inactive) in assay [11]; 12.3% (inactive) in [12]. The inhibition of aggregation in [2] is 12.2% (inactive). Moreover, the nuclei count was determined as 93% in [2] and 119% in assay [3]. Further, the figures for the z-score in [4] (setting [13]), in [4] (setting [14]) and in assay [4] (setting [15]) were -0.456, -0.271 and 0.551, respectively. The fluorescence slope was -0.427 (inactive) in assay [6] and 0.00503 (inactive) in [8]. The NADPH fluorescence slope in assay [7] was -3.8e-05 (inactive). In addition, the outcome in assay [9] was inactive.
Regarding `N#C/C(C(=O)N1CCOCC1)=C1/SC(Cc2ccccc2)C(=O)N1c1ccccc1` (stereo not given), the cell count in [1] was 520. Moreover, the inhibition was -7.6% (inactive) in [1]; 3.5% (inactive) in assay [3]; -2.09% (inactive) in assay [5]; -6.43% (inactive) in assay [10]; 15.2% (inactive) in assay [11]; 24.9% (inactive) in assay [12]. Also, in assay [2], the inhibition of aggregation is 18.9% (inactive). Also, the nuclei count in assay [2] was determined as 105%; in assay [3], 112%. In addition, the z-score was -1.65 in assay [4] (setting [13]), 1.02 in assay [4] (setting [14]) and 0.783 in assay [4] (setting [15]). In addition, the fluorescence slope in assay [6] is -0.431 (inactive); in [8], 0.00475 (inactive). Also, in assay [7], the NADPH fluorescence slope was -3.8e-05 (inactive). In addition, the result in assay [9] was inactive.
For `Cc1cc(O)c(C(C)C)cc1N=C1CSC(=O)N1`, the cell count in assay [1] amounted to 428. Besides, the inhibition in assay [1] is -5.3% (inactive); in assay [3] it was -9% (inactive); in assay [5], 12.8% (inactive); in assay [10] it was -20% (inactive); in [11], 13% (inactive); in assay [12] it was 19.6% (inactive). Besides, the inhibition of aggregation in assay [2] is 10.4% (inactive). Also, the results for the nuclei count in [2] and in assay [3] were 60.9% and 98.6%, respectively. Also, the z-score in assay [4] (setting [13]) is 0.698; in assay [4] (setting [14]), -0.53; in assay [4] (setting [15]), 0.0977. The fluorescence slope in [6] was -0.483 (inactive); in assay [8], 0.00491 (inactive). Besides, in assay [7], the NADPH fluorescence slope is -5.3e-05 (inactive). Also, the compound was called inactive in assay [9].
With `Cn1c(=O)n(Cc2ccccc2)c(=O)c2c1nc(NCC1CCCO1)n2Cc1ccccc1` (stereo not given), in [1], the cell count stood at 665. Besides, the inhibition in assay [1] is -8% (inactive); in assay [3], -41.8% (inactive); in assay [5] it was -5.95% (inactive); in assay [10], -18.5% (inactive); in [11], -5.28% (inactive); in assay [12] it was -6.2% (inactive). Moreover, the inhibition of aggregation in assay [2] was -1.5% (inactive). The nuclei count in assay [2] is 104%; in assay [3], 102%. Moreover, the z-score in assay [4] (setting [13]) is -3.11; in [4] (setting [14]), 0.807; in assay [4] (setting [15]), -1.47. For the same compound, the fluorescence slope in assay [6] is -0.509 (inactive); in assay [8], 0.00514 (inactive). In addition, the NADPH fluorescence slope in [7] is -0.000124 (inactive). For the same compound, the outcome in [9] was inactive.
Regarding `CCOC(=O)c1c(-c2cccs2)csc1NC(=O)CCCC(=O)O`, the cell count in [1] was found to be 550. In addition, the inhibition in assay [1] is -0.4% (inactive); in assay [3] it was -22.1% (inactive); in assay [5], -5.81% (inactive); in assay [10], 16.8% (inactive); in [11], 15.6% (inactive); in assay [12] it was 21.7% (inactive). For the same compound, the inhibition of aggregation in assay [2] was -5% (inactive). Also, the nuclei count is 110% in assay [2] and 106% in assay [3]. Also, the z-score is 0.00511 in [4] (setting [13]), -0.304 in [4] (setting [14]) and -0.262 in [4] (setting [15]). Besides, the values for the fluorescence slope in assay [6] and in [8] were -0.427 (inactive) and 0.00466 (inactive), respectively. Also, the NADPH fluorescence slope in assay [7] was -5.3e-05 (inactive). Besides, the outcome in assay [9] was inactive.
For the compound `Cc1c(NC(=O)c2ccc(=O)oc2)c(=O)n(-c2ccccc2)n1C`, the cell count in [1] came out at 553. Also, the inhibition is -12.6% (inactive) in assay [1]; -22.2% (inactive) in assay [3]; 3.42% (inactive) in assay [5]; 23.3% (inactive) in [10]; 22.3% (inactive) in assay [11]; 24.4% (inactive) in [12]. The inhibition of aggregation in assay [2] was 1.2% (inactive). Further, the nuclei count in [2] stood at 78.4%; in [3], 119%. For the same compound, the values for the z-score in assay [4] (setting [13]), in assay [4] (setting [14]) and in [4] (setting [15]) were -1.01, 0.226 and 0.431, respectively. In addition, the fluorescence slope was -0.249 (inactive) in assay [6] and 0.00562 (inactive) in assay [8]. In addition, the NADPH fluorescence slope in [7] is -7.6e-06 (inactive). The outcome in assay [9] was inactive.
For `CCN1CCc2c(C#N)c(N3CCCCC3)nc(NCc3ccccc3)c2C1`, in assay [1], the cell count amounted to 466. For the same compound, the inhibition in assay [1] is -4.8% (inactive); in assay [3] it was -51.6% (inactive); in assay [5], 16.5% (inactive); in assay [10], 23.7% (inactive); in assay [11] it was 14.7% (inactive); in assay [12] it was 31.2% (inactive). The inhibition of aggregation in assay [2] is 16.8% (inactive). Besides, the figures for the nuclei count in [2] and in assay [3] were 89.7% and 112%, respectively. The values for the z-score in assay [4] (setting [13]), in assay [4] (setting [14]) and in assay [4] (setting [15]) were 1.27, -1.37 and -1.11, respectively. Besides, the fluorescence slope in assay [6] was -0.472 (inactive); in assay [8] it was 0.00484 (inactive). For the same compound, the NADPH fluorescence slope in [7] is -3.9e-05 (inactive). In addition, the call in assay [9] was inactive.
For the compound `CN(C)/C=C1\N=C(c2ccc(Cl)cc2Cl)OC1=O`, the cell count in assay [1] came to 698. In addition, the inhibition was -4.8% (inactive) in assay [1]; -31.3% (inactive) in [3]; 13.2% (inactive) in assay [5]; 40.7% (inactive) in assay [10]; -61.9% (inactive) in assay [11]; -177% (inactive) in assay [12]. In addition, the inhibition of aggregation in [2] was 8.1% (inactive). The nuclei count in assay [2] was determined as 71.7%; in assay [3], 120%. The z-score in assay [4] (setting [13]) is -1.76; in [4] (setting [14]), 2.52; in assay [4] (setting [15]), -0.794. In addition, the fluorescence slope in [6] was -0.335 (inactive); in assay [8], 0.00537 (inactive). Besides, in assay [7], the NADPH fluorescence slope is -4e-05 (inactive). In assay [9], the outcome was inactive.
On to `CCOC(=O)c1ccc2nc(NC(NC(C)=O)(C(=O)OC)C(F)(F)F)sc2c1` (stereo not given), for which the cell count in assay [1] was 520. The inhibition is -8.2% (inactive) in assay [1]; -23.9% (inactive) in [3]; 9.42% (inactive) in assay [5]; -10.3% (inactive) in assay [10]; 133% (active) in assay [11]; 99% (active) in [12]. Further, the inhibition of aggregation in assay [2] is -4% (inactive). Further, the nuclei count was determined as 93.1% in assay [2] and 130% in [3]. The z-score in assay [4] (setting [13]) is 1.37; in assay [4] (setting [14]) it was -0.549; in assay [4] (setting [15]), -0.534. The fluorescence slope is -0.458 (inactive) in [6] and 0.00434 (inactive) in assay [8]. The NADPH fluorescence slope in assay [7] was -9.4e-05 (inactive). Also, the compound was classed as inactive in assay [9].
Regarding `CCCCc1nc2n[nH]c(N)c2c2c1CCCC2`, the cell count in assay [1] came out at 512. Also, the inhibition in assay [1] is -7.9% (inactive); in [3] it was -85.3% (inactive); in assay [5] it was 3.49% (inactive); in assay [10] it was 10.9% (inactive); in assay [11] it was -0.43% (inactive); in assay [12], 8.9% (inactive). For the same compound, in [2], the inhibition of aggregation was -112% (inactive). In addition, the nuclei count was found to be 2.8% in [2] and 124% in assay [3]. For the same compound, the z-score in assay [4] (setting [13]) was -0.979; in [4] (setting [14]), 1.39; in assay [4] (setting [15]), 0.873. The fluorescence slope in assay [6] was -0.447 (inactive); in assay [8], 0.00605 (inactive). Also, in assay [7], the NADPH fluorescence slope is -0.000136 (inactive). Besides, the result in assay [9] was inactive.

A word on the inhibition: it is the drop in the measured response relative to a control, in per cent.
